Source: PubChem BioAssay (Tox21)
Inconclusive results are not listed. Where a call stands in place of a potency, no number is given. Unmarked numbers belong to inactive results. The source made the active and inactive calls. Unless noted, calls come from the whole dose curve.

Test: qHTS assay to identify small molecule agonists of the hypoxia (HIF-1) signaling pathway - cell viability counter screen (AID 1224844); note: nearly all actives have a fitted effect of over 50% in size; note: potency is the fitted concentration of half-maximal effect
Conditions: HRE-bla ME-180 viability, CellTiter-Glo luminescence, 17 h; series mostly up to 76.8 µM
Summary of the method: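 CellTiter-Glo luminescence read-out, 30 min RT, taken in the same wells as the beta-lactamase HRE reporter assay; HRE-bla ME-180 cells, 0.5% dialyzed FBS, 17 hr compound treatment at 37C, 5% CO2.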

Q: Which Potency does the source give for `Nc1c(Cl)cc(Cl)cc1Cl` here?
A: inactive

Q: Which activity change, negative = cytotoxicity does the source give for `CC(NN)c1ccccc1` (configuration not stated) here?
A: 1.2% [at 15.8 µM]

Q: With `COc1cc(/C=C/C(=O)O[C@H]2CC[C@]34C[C@]35CC[C@]3(C)[C@@H]([C@H](C)CCC=C(C)C)CC[C@@]3(C)[C@@H]5CC[C@H]4C2(C)C)ccc1O` as the molecule, how does the Potency read?
A: inactive

Q: For `CCC(N)(CO)CO`, which Potency is on record?
A: inactive

Q: With `CC1=NC(C)OC1C` (configuration not stated) as the molecule, how does the Potency read?
A: inactive

Q: Which Potency does the source give for `CC(C)(C)C(=O)OCOC(=O)C1N2C(=O)CC2S(=O)(=O)C1(C)C` (configuration not stated) here?
A: inactive

Q: With `OCCCCCCCCCCCCBr` as the molecule, how does the Potency read?
A: 44.3 µM (active)

Q: Which Potency does the source give for `CCN(CCC#N)c1ccc(N=Nc2c(Cl)cc([N+](=O)[O-])cc2Cl)cc1` here?
A: inactive

Q: For `COC(=O)C1=C(C)NC(C)=C(C(=O)OCC(C)C)C1c1ccccc1[N+](=O)[O-]` (configuration not stated), which Potency is on record?
A: 49 µM (active)

Q: With `N#CC1(c2ccc(F)cc2)CCC(=O)CC1` as the molecule, how does the Potency read?
A: inactive

Q: For `CCCCCCCCCCC=O`, which Potency is on record?
A: inactive

Q: Which Potency does the source give for `CN(C)c1ccc(SC#N)cc1` here?
A: inactive

Q: For `CCCCCCCCOc1ccccc1C(=O)Nc1ccc(C(=O)OCC[N+](C)(CC)CC)cc1`, which Potency is on record?
A: 7.56 µM (active)

Q: For `CC(C)(C)c1ccc(C(=O)O)cc1`, which Potency is on record?
A: inactive

Q: For `CC(C)(C)C1CCC(CC2=C(O)c3ccccc3C(=O)C2=O)CC1` (configuration not stated), which Potency is on record?
A: inactive

Q: With `O=C1c2ccccc2Cc2ccccc21` as the molecule, how does the Potency read?
A: inactive

Q: With `Cc1nc(-c2ccc3c(c2)CCN(CCC2CCC(NC(=O)/C=C/c4ccc(F)cc4)CC2)CC3)no1` (configuration not stated) as the molecule, how does the Potency read?
A: inactive

Q: For `NC(=O)NS(=O)(=O)c1ccc(N)cc1`, which Potency is on record?
A: inactive

Q: For `CCC1OCC(COc2ccc(Oc3ccccc3)cc2)O1` (configuration not stated), which Potency is on record?
A: inactive

Q: For `c1ccc(CSCc2ccccc2)cc1`, which Potency is on record?
A: inactive

Q: Which Potency does the source give for `Cc1cc(O)c(Cl)c(C)c1Cl` here?
A: inactive

Q: For `Cc1c(C)c2c(c(C)c1O)CCC(C)(COc1ccc(CC3SC(=O)NC3=O)cc1)O2` (configuration not stated), which Potency is on record?
A: inactive

Q: With `C[C@H]1[C@H]2CC[C@H]3[C@@H]4CC=C5C[C@@H](N(C)C)CC[C@]5(C)[C@H]4CC[C@]23CN1C` as the molecule, how does the Potency read?
A: inactive

Q: For `CCCCCOC(=O)CCCC`, which Potency is on record?
A: inactive

Q: With `CSc1cnc(C)cn1` as the molecule, how does the Potency read?
A: inactive

Q: With `O=c1[nH]cnc2nc[nH]c12` as the molecule, how does the Potency read?
A: inactive

Q: With `Cc1cc(N)c(S(=O)(=O)O)cc1Cl` as the molecule, how does the Potency read?
A: inactive

Q: With `Fc1ccc([C@@H]2CCNC[C@H]2COc2ccc3c(c2)OCO3)cc1` as the molecule, how does the Potency read?
A: inactive

Q: With `C/C=C(\C)C(=O)OCc1ccccc1` as the molecule, how does the Potency read?
A: inactive

Q: Which Potency does the source give for `CCCCCCCC(=O)[O-].CCCCCCCC(=O)[O-].[Zn+2]` here?
A: inactive

Q: Which Potency does the source give for `C1CCCC1` here?
A: inactive

Q: With `C/C=C1/C(=O)C[C@H]2[C@@H]3CCC4=CC(=O)CC[C@]4(C)[C@H]3CC[C@]12C` as the molecule, how does the Potency read?
A: inactive

Q: Which Potency does the source give for `CN(C)CCCOC1(Cc2ccccc2)CCCCCC1` here?
A: inactive

Q: With `CCC(C)(C)C1CCCCC1OC(C)=O` (configuration not stated) as the molecule, how does the Potency read?
A: inactive

Q: With `O=C(O)c1ccc(Cl)c(Cl)c1` as the molecule, how does the Potency read?
A: inactive

Q: Which Potency does the source give for `Cc1ccc(O)c(C(C)(C)C)c1` here?
A: inactive

Test: qHTS assay to identify small molecule agonists of H2AX (AID 1224845; active = well fitted activation curve with a large enough effect in the signal ratio in the repeat runs, not every such curve was filed as active; the % refers to the signal ratio)
Conditions: CHO-K1 phospho-H2AX Ser139 HTRF, 3 h; series mostly up to 154 µM
Summary of the method: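 Wild-type CHO-K1 cells plated overnight, then exposed 3 hr at 37C to compounds at 15 concentrations (0.76% DMSO). Lysed, then HTRF anti-pH2AX(S139)-cryptate/anti-H2AX-d2 detection after 24 hr at room temperature; emissions 665 and 620 nm.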

Q: Which Potency does the source give for `Nc1c(Cl)cc(Cl)cc1Cl` here?
A: inactive

Q: With `CC(NN)c1ccccc1` (configuration not stated) as the molecule, how does the activation (H2AX phosphorylation) read?
A: -2.63% [at 31.6 µM]

Q: With `COc1cc(/C=C/C(=O)O[C@H]2CC[C@]34C[C@]35CC[C@]3(C)[C@@H]([C@H](C)CCC=C(C)C)CC[C@@]3(C)[C@@H]5CC[C@H]4C2(C)C)ccc1O` as the molecule, how does the Potency read?
A: inactive

Q: With `CCC(N)(CO)CO` as the molecule, how does the Potency read?
A: inactive

Q: Which Potency does the source give for `CC1=NC(C)OC1C` (configuration not stated) here?
A: inactive

Q: With `CC(C)(C)C(=O)OCOC(=O)C1N2C(=O)CC2S(=O)(=O)C1(C)C` (configuration not stated) as the molecule, how does the Potency read?
A: inactive

Q: Which Potency does the source give for `OCCCCCCCCCCCCBr` here?
A: inactive

Q: For `CCN(CCC#N)c1ccc(N=Nc2c(Cl)cc([N+](=O)[O-])cc2Cl)cc1`, which Potency is on record?
A: inactive

Q: With `COC(=O)C1=C(C)NC(C)=C(C(=O)OCC(C)C)C1c1ccccc1[N+](=O)[O-]` (configuration not stated) as the molecule, how does the Potency read?
A: inactive

Q: Which Potency does the source give for `N#CC1(c2ccc(F)cc2)CCC(=O)CC1` here?
A: inactive

Q: For `CCCCCCCCCCC=O`, which Potency is on record?
A: inactive

Q: For `CN(C)c1ccc(SC#N)cc1`, which Potency is on record?
A: inactive

Q: With `CCCCCCCCOc1ccccc1C(=O)Nc1ccc(C(=O)OCC[N+](C)(CC)CC)cc1` as the molecule, how does the Potency read?
A: inactive

Q: Which Potency does the source give for `CC(C)(C)c1ccc(C(=O)O)cc1` here?
A: inactive

Q: Which Potency does the source give for `CC(C)(C)C1CCC(CC2=C(O)c3ccccc3C(=O)C2=O)CC1` (configuration not stated) here?
A: inactive

Q: With `O=C1c2ccccc2Cc2ccccc21` as the molecule, how does the Potency read?
A: inactive

Q: With `Cc1nc(-c2ccc3c(c2)CCN(CCC2CCC(NC(=O)/C=C/c4ccc(F)cc4)CC2)CC3)no1` (configuration not stated) as the molecule, how does the Potency read?
A: inactive

Q: For `NC(=O)NS(=O)(=O)c1ccc(N)cc1`, which Potency is on record?
A: inactive

Q: Which Potency does the source give for `CCC1OCC(COc2ccc(Oc3ccccc3)cc2)O1` (configuration not stated) here?
A: inactive

Q: With `c1ccc(CSCc2ccccc2)cc1` as the molecule, how does the Potency read?
A: inactive

Q: For `Cc1cc(O)c(Cl)c(C)c1Cl`, which Potency is on record?
A: inactive

Q: For `Cc1c(C)c2c(c(C)c1O)CCC(C)(COc1ccc(CC3SC(=O)NC3=O)cc1)O2` (configuration not stated), which Potency is on record?
A: inactive

Q: For `C[C@H]1[C@H]2CC[C@H]3[C@@H]4CC=C5C[C@@H](N(C)C)CC[C@]5(C)[C@H]4CC[C@]23CN1C`, which Potency is on record?
A: inactive

Q: For `CCCCCOC(=O)CCCC`, which Potency is on record?
A: inactive

Q: For `CSc1cnc(C)cn1`, which Potency is on record?
A: inactive

Q: For `O=c1[nH]cnc2nc[nH]c12`, which Potency is on record?
A: inactive

Q: Which Potency does the source give for `Cc1cc(N)c(S(=O)(=O)O)cc1Cl` here?
A: inactive

Q: With `Fc1ccc([C@@H]2CCNC[C@H]2COc2ccc3c(c2)OCO3)cc1` as the molecule, how does the Potency read?
A: inactive

Q: Which Potency does the source give for `C/C=C(\C)C(=O)OCc1ccccc1` here?
A: inactive

Q: For `CCCCCCCC(=O)[O-].CCCCCCCC(=O)[O-].[Zn+2]`, which Potency is on record?
A: inactive

Q: For `C1CCCC1`, which Potency is on record?
A: inactive

Q: With `C/C=C1/C(=O)C[C@H]2[C@@H]3CCC4=CC(=O)CC[C@]4(C)[C@H]3CC[C@]12C` as the molecule, how does the Potency read?
A: inactive

Q: With `CN(C)CCCOC1(Cc2ccccc2)CCCCCC1` as the molecule, how does the Potency read?
A: inactive

Q: With `CCC(C)(C)C1CCCCC1OC(C)=O` (configuration not stated) as the molecule, how does the Potency read?
A: inactive

Q: Which Potency does the source give for `O=C(O)c1ccc(Cl)c(Cl)c1` here?
A: inactive

Q: Which Potency does the source give for `Cc1ccc(O)c(C(C)(C)C)c1` here?
A: inactive
